# The supplement of paper PMC9023506
# Where a name gives a salt, the structure may show the parent alone.
# Tests used:
# Conditions in all cases: 10 µM; exposure time: 3 h pre-incubation + 3 h imaging
# [1] = tested on: Danio rerio larvae (5 dpf); experiment: habituation to 1-s acoustic pulses, difference vs DMSO (percentage points (treated minus DMSO)); higher = more of the behaviour than the DMSO vehicle control
# Summary of the method: (§1)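 Library drugs were diluted 1000× from DMSO stocks into egg water to reach 10 µM and applied to 5-dpf wild-type zebrafish larvae in 96-well ProxiPlates, 48 larvae per drug. The larvae stayed exposed for 3 h before imaging and for the 3 h of imaging at 28.5 °C. Behaviour scores, given in percentage points, are the treated mean minus the vehicle mean for movement and upper-half location.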
# [2] = tested on: Danio rerio larvae (5 dpf); experiment: optomotor response to red moving lines, difference vs DMSO (percentage points (treated minus DMSO)); higher = more of the behaviour than the DMSO vehicle control
# Summary of the method: as §1
# [3] = tested on: Danio rerio larvae (5 dpf); experiment: activity during period 15 (no stimuli), difference vs DMSO (percentage points (treated minus DMSO)); higher = more of the behaviour than the DMSO vehicle control
# Summary of the method: as §1
# [4] = tested on: Danio rerio larvae (5 dpf); experiment: optomotor response to fast red moving lines, difference vs DMSO (percentage points (treated minus DMSO)); higher = more of the behaviour than the DMSO vehicle control
# Summary of the method: as §1
# [5] = tested on: Danio rerio larvae (5 dpf); experiment: excitability to 1-s acoustic pulses, difference vs DMSO (percentage points (treated minus DMSO)); higher = more of the behaviour than the DMSO vehicle control
# Summary of the method: as §1
# [6] = tested on: Danio rerio larvae (5 dpf); experiment: optomotor response to green moving lines, difference vs DMSO (percentage points (treated minus DMSO)); higher = more of the behaviour than the DMSO vehicle control
# Summary of the method: as §1
# [7] = tested on: Danio rerio larvae (5 dpf); experiment: startle response to 20-s acoustic pulses, difference vs DMSO (percentage points (treated minus DMSO)); higher = more of the behaviour than the DMSO vehicle control
# Summary of the method: as §1
# [8] = tested on: Danio rerio larvae (5 dpf); experiment: optomotor response to blue moving lines, difference vs DMSO (percentage points (treated minus DMSO)); higher = more of the behaviour than the DMSO vehicle control
# Summary of the method: as §1
structure (smiles),measurement,setting,value
CN1CC(=O)N2[C@H](c3ccc4c(c3)OCO4)c3[nH]c4ccccc4c3C[C@@H]2C1=O [Tadalafil],habituation to 1-s acoustic pulses,[1],-1.05
same,optomotor response to red moving lines,[2],-0.75
CCc1c2c(nc3ccc(OC(=O)N4CCC(N5CCCCC5)CC4)cc13)-c1cc3c(c(=O)n1C2)COC(=O)[C@]3(O)CC,habituation to 1-s acoustic pulses,[1],10.3
same,optomotor response to red moving lines,[2],-8.71
COc1cc2nc(N3CCN(C(=O)C4COc5ccccc5O4)CC3)nc(N)c2cc1OC (centres undefined) [Doxazosin mesylate],optomotor response to red moving lines,[2],-7.06
same,activity during period 15,[3],-7.81
same,optomotor response,[4],-4.8
C[C@]12CCC(=O)C=C1CC[C@@H]1[C@@H]2[C@@H](O)C[C@@]2(C)[C@H]1CC[C@]2(O)C(=O)CO [Hydrocortisone],excitability to 1-s acoustic pulses,[5],1.67
same,optomotor response to red moving lines,[2],13
CCCc1nn(C)c2c(=O)[nH]c(-c3cc(S(=O)(=O)N4CCN(C)CC4)ccc3OCC)nc12 [Sildenafil citrate],habituation to 1-s acoustic pulses,[1],-2.79
same,optomotor response to red moving lines,[2],-6
same,optomotor response to green moving lines,[6],-1.55
same,startle response to 20-s acoustic pulses,[7],0.54
C[C@H](Cc1cc2c(c(C(N)=O)c1)N(CCCO)CC2)NCCOc1ccccc1OCC(F)(F)F [Silodosin],optomotor response to red moving lines,[2],6.25
same,optomotor response to green moving lines,[6],1.5
N[C@@H]1[C@H]2CN(c3nc4c(cc3F)c(=O)c(C(=O)O)cn4-c3ccc(F)cc3F)C[C@@H]12 [Trovafloxacin mesylate],habituation to 1-s acoustic pulses,[1],-3.6
same,excitability to 1-s acoustic pulses,[5],11.3
same,optomotor response to red moving lines,[2],4.89
same,optomotor response to blue moving lines,[8],14.1
same,startle response to 20-s acoustic pulses,[7],-7.29
Brc1c(NC2=NCCN2)ccc2nccnc12,habituation to 1-s acoustic pulses,[1],-5.95
same,optomotor response to red moving lines,[2],17.8
same,optomotor response to green moving lines,[6],10.3
same,startle response to 20-s acoustic pulses,[7],-4.57
Cc1ccsc1C(=CCCN1CCC[C@@H](C(=O)O)C1)c1sccc1C [Tiagabine hydrochloride],habituation to 1-s acoustic pulses,[1],6.27
same,activity during period 15,[3],10.4
same,optomotor response to green moving lines,[6],8.59
CC(C)(C)NC(=O)[C@@H]1C[C@@H]2CCCC[C@@H]2CN1C[C@@H](O)[C@H](Cc1ccccc1)NC(=O)[C@H](CC(N)=O)NC(=O)c1ccc2ccccc2n1 [Saquinavir mesylate],habituation to 1-s acoustic pulses,[1],-0.0249
same,excitability to 1-s acoustic pulses,[5],9.21
same,activity during period 15,[3],-12.8
same,optomotor response to green moving lines,[6],-3.04
same,optomotor response,[4],-8.88
O=c1n(CCCN2CCN(c3cccc(Cl)c3)CC2)nc2ccccn12 [Trazodone hydrochloride],activity during period 15,[3],1.62
same,optomotor response to blue moving lines,[8],6.49
CCOC(=O)C1=C(COCCN)NC(C)=C(C(=O)OC)C1c1ccccc1Cl (centres undefined) [Amlodipine besylate],activity during period 15,[3],3.16
same,optomotor response to blue moving lines,[8],6.74
same,startle response to 20-s acoustic pulses,[7],0.195
CNC(=O)c1ccccc1Sc1ccc2c(/C=C/c3ccccn3)n[nH]c2c1 [Axitinib],optomotor response to green moving lines,[6],2.99
same,startle response to 20-s acoustic pulses,[7],-7.73
same,optomotor response,[4],-2.38
OCCN1C[C@H](O)[C@@H](O)[C@H](O)[C@H]1CO [Miglitol],habituation to 1-s acoustic pulses,[1],0.997
same,excitability to 1-s acoustic pulses,[5],5.41
same,activity during period 15,[3],-4.45
same,optomotor response to blue moving lines,[8],5.95
COc1cc([C@@H]2c3cc4c(cc3[C@@H](O[C@@H]3O[C@@H]5CO[C@@H](C)O[C@H]5[C@H](O)[C@H]3O)[C@H]3COC(=O)[C@H]23)OCO4)cc(OC)c1O [Etoposide],optomotor response to blue moving lines,[8],6.33
same,optomotor response,[4],-4.84
CC1(C)O[C@@H]2[C@@H](CO[C@@]3(COS(N)(=O)=O)OC(C)(C)O[C@@H]23)O1 [Topiramate],habituation to 1-s acoustic pulses,[1],-3.26
same,activity during period 15,[3],3.85
same,optomotor response to blue moving lines,[8],-3.75
CCCC1O[C@@H]2C[C@H]3[C@@H]4CCC5=CC(=O)C=C[C@]5(C)[C@H]4[C@@H](O)C[C@]3(C)[C@]2(C(=O)CO)O1 (some centres undefined) [Budesonide],activity during period 15,[3],5.26
same,optomotor response to blue moving lines,[8],2.29
O=C(O)c1cc(/N=N/c2ccc(S(=O)(=O)Nc3ccccn3)cc2)ccc1O [Sulfasalazine],habituation to 1-s acoustic pulses,[1],0.389
same,excitability to 1-s acoustic pulses,[5],-0.736
same,optomotor response to green moving lines,[6],0.416
same,optomotor response,[4],-5.17
COc1cccc2c1C(=O)c1c(O)c3c(c(O)c1C2=O)C[C@@](O)(C(=O)CO)C[C@@H]3O[C@H]1C[C@H](N)[C@H](O)[C@H](C)O1 [Doxorubicin hydrochloride],habituation to 1-s acoustic pulses,[1],3.26
same,optomotor response to blue moving lines,[8],3.86
COc1cc(N)c(Cl)cc1C(=O)NC1CCN(CCCOc2ccc(F)cc2)CC1OC (centres undefined) [Cisapride],habituation to 1-s acoustic pulses,[1],6.52
same,excitability to 1-s acoustic pulses,[5],16.4
same,optomotor response to blue moving lines,[8],4.41
same,startle response to 20-s acoustic pulses,[7],-0.377
same,optomotor response,[4],9.11
Cc1ccc(O)c([C@H](CCN(C(C)C)C(C)C)c2ccccc2)c1 [Tolterodine L-tartrate],habituation to 1-s acoustic pulses,[1],-4.35
same,optomotor response to blue moving lines,[8],7.18
CCOC(=O)[C@H](CCc1ccccc1)N[C@H]1CCc2ccccc2N(CC(=O)O)C1=O [Benazepril hydrochloride],activity during period 15,[3],4.55
same,optomotor response to green moving lines,[6],11.6
NC(=O)c1ncn([C@@H]2O[C@H](CO)[C@@H](O)[C@H]2O)n1 [Ribavirin],optomotor response to green moving lines,[6],-3.77
Cn1cnc([N+](=O)[O-])c1Sc1ncnc2[nH]cnc12 [Azathioprine],habituation to 1-s acoustic pulses,[1],-2.96
same,activity during period 15,[3],8.85
same,optomotor response to blue moving lines,[8],9.74
same,optomotor response,[4],9.79
COc1cc2nccc(Oc3ccc(NC(=O)C4(C(=O)Nc5ccc(F)cc5)CC4)cc3)c2cc1OC,optomotor response to green moving lines,[6],9.65
same,startle response to 20-s acoustic pulses,[7],-5.31
same,optomotor response,[4],-16.9
CC(C)c1nc(N(C)S(C)(=O)=O)nc(-c2ccc(F)cc2)c1/C=C/[C@@H](O)C[C@@H](O)CC(=O)O [Rosuvastatin calcium],habituation to 1-s acoustic pulses,[1],0.315
same,excitability to 1-s acoustic pulses,[5],-0.497
same,activity during period 15,[3],15.5
same,optomotor response to blue moving lines,[8],10.7
same,optomotor response,[4],11.1
